Screening results from PubChem BioAssay.
PvdQ acylase = P. aeruginosa PvdQ acylase inhibition; inhibition, % at 10 µM; purified PvdQ acylase, fluorescence plate reader; hit rate 0.063% among 340,000; AID 488965; in the data active means inhibition above about 30%, passing the limit was not always enough;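 further: 0% = vehicle neutral wells and 100% = reference inhibitor wells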
PDI inh = inhibitors of human protein disulfide isomerase; P07237; PDI insulin aggregation turbidity, A650, 90 min; inhibition, % at 10 µM; hit rate 0.052% among 350,000;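 active means mean inhibition across replicates of 30% or more, whatever share of single replicates reach that level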
Vif imaging = HIV Vif inhibition; HEK293T cells, Vif self-association by quenched fluorescence, imaging, 24 h; inhibition, % at 7.49 µM; hit rate 0.35% among 340,000; AID 602346; in the data active means inhibition above about 50%, passing the limit was not always enough
AI-2 QS mod = modulates the Vibrio harveyi AI-2 quorum sensing system | Vibrio harveyi JMH597 AI-2 luminescence/OD600 ratio, 9 h; hits give low values; strain lacks LuxN and CqsS sensors; 0 = neutral-control median | activity change, % at 7.5 µM | AID 2094 | hit rate 0.4% among 300,000; in the data active means activity change below about -75%, passing the limit was not always enough;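 further: luminescence divided by OD600 gain over 9 h not by final OD600 alone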
ERp5 block = inhibitors of human ERp5. ERp5 insulin aggregation, absorbance 650 nm, 90 min. inhibition, % at 9.99 µM. hit rate 0.05% among 350,000;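 active means mean replicate inhibition above about 25%, with every replicate also reaching it, limit read from the data, passing the limit was not always enough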
Target sequence (Q15084 whole entry, looked up): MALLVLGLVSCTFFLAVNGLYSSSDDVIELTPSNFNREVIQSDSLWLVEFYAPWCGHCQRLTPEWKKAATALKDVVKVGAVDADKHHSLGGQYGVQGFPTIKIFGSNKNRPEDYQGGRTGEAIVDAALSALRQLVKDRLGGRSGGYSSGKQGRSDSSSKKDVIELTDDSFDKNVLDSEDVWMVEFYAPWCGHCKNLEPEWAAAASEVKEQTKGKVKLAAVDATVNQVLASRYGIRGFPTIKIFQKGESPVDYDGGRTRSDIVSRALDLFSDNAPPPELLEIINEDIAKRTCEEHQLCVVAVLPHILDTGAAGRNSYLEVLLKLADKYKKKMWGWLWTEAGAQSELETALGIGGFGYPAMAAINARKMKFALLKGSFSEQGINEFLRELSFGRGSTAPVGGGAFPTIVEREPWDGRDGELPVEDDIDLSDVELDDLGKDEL
* = called active by the depositor; . = not tested or not shown. In the library only some 0.64% were active in any assay of this set; here they are far more common.

SMILES | PvdQ acylase | PDI inh | Vif imaging | AI-2 QS mod | ERp5 block
CCS(=O)(=O)Nc1ccc2c(c1)C(=O)N(C)C[C@H](OC)[C@H](C)CN(Cc1ccccn1)[C@H](C)CO2 | . | . | . | . | 0
O=C(/C=C/c1ccc(O)c([N+](=O)[O-])c1)c1ccc2ccccc2c1 | 4 | 4 | 3 | 26 | 1
COc1ccc(-c2coc3cc(O)ccc3c2=O)cc1 | -10 | 15 | 57* | 13 | 5
COc1cc2c(OC(C)=O)c3c(c(-c4ccc5c(c4)OCO5)c2cc1OC)C(=O)OC3 | 3 | . | 173* | 60 | -1
COC(=O)C[C@@H]1C[C@@H]2c3cc(NC(=O)Nc4ccc(OC)cc4)ccc3O[C@@H]2[C@@H](CO)O1 | . | . | . | . | 3
Clc1ccc(-c2nnc(SCc3nc(-c4ccccc4)no3)o2)cc1 | -12 | -3 | . | 22 | 0
C[C@H]1CN([C@@H](C)CO)C(=O)Cc2cc(NC(=O)c3ccncc3)ccc2O[C@H]1CN(C)S(=O)(=O)c1cn(C)cn1 | . | . | . | . | 74*
Cc1noc(C)c1NC(=O)Nc1ccc2c(c1)C(=O)N([C@H](C)CO)C[C@H](C)[C@@H](CN(C)S(=O)(=O)c1cn(C)cn1)OCCCC[C@H](C)O2 | . | . | . | . | -7
COCC#Cc1cnc2c(c1)C(=O)N([C@H](C)CO)C[C@@H](C)[C@H](CN(C)C(=O)c1cnccn1)O2 | . | . | . | . | 1
CSCCC1NC(=O)N(CC(=O)Nc2c(Cl)cc(Cl)cc2Cl)C1=O (stereo not given) | 3 | 1 | 1 | 22 | .
CCOC(=O)C1(Cc2ccccc2)CCN(Cc2csc(C(C)=O)c2)CC1 | -13 | 3 | 119* | 18 | -2
COc1ccc2c(c1)N(C)/C(=C1/SC(=NCc3ccccc3)N(c3ccccc3)C1=O)S2 | -12 | -8 | 170* | 17 | .
COc1ccc2nc3ccccc3nc2c1NC(=O)c1ccc(Cl)cc1 | -10 | -8 | 106* | 10 | .
Cc1noc(C)c1NC(=O)Nc1ccc2c(c1)C(=O)N([C@H](C)CO)C[C@@H](C)[C@@H](CN(C)Cc1ccc(C(F)(F)F)cc1)OCCCC[C@H](C)O2 | . | . | . | . | -5
CCOC(=O)c1cnc(-c2ccccc2)nc1N(C)C | 6 | 6 | -4 | 30 | 1
Cc1cc(-c2nnc(SCC(=O)Nc3ccc(Cl)cn3)n2N)n[nH]1 | 4 | -10 | 55* | 25 | .
C[C@@H]1CCCCO[C@@H](CN(C)CC2CCCCC2)[C@@H](C)CN([C@@H](C)CO)C(=O)c2cc(NS(=O)(=O)c3cn(C)cn3)ccc2O1 | . | . | . | . | 5
Cc1c(O)ccc2c(CN3CCN(CCO)CC3)cc(=O)oc12 | -3 | 53* | 0 | 13 | .
O=C(COC(=O)/C=C/C(=O)OCC(=O)Nc1ccccc1F)Nc1ccccc1F | 4 | -3 | 79* | 23 | 3
Cc1cccc(NC(=O)CCc2ccccc2)c1 | -18 | 2 | -5 | -85* | 3
O=C(Nc1ccc2c(c1)[C@H]1C[C@@H](CC(=O)N3CCOCC3)O[C@@H](CO)[C@H]1O2)c1cccnc1 | . | . | . | . | -1
CCCCc1ccc(-c2csc(/C(C#N)=C/c3ccc(C)o3)n2)cc1 | -5 | -2 | . | 26 | .
CN(C)c1ccc(C(=S)N2CCN(c3ccccc3)CC2)cc1 | -13 | 17 | 11 | 13 | .
CCN1CCN(c2cc(=O)n(-c3cc(Cl)ccc3C)c(=O)[nH]2)CC1 | -6 | 10 | 58* | 16 | .
C=CCN1C(=O)/C(=C2/Sc3ccc(OC)cc3N2C)SC1=NCc1ccccc1 | -7 | -3 | 39 | 24 | -4
CS(=O)(=O)N1CCc2cc(C(=O)OCC(=O)c3ccccc3)ccc21 | -17 | -3 | . | -77* | .
CCN(CC)c1ccc(/C=N/N=C(N)N)c(O)c1 | 8 | -1 | 65* | 4 | 8
O=C(CSc1ccc(-c2nc3ccccc3[nH]2)cn1)Nc1ccc2c(c1)OCCO2 | -1 | -5 | 55* | 9 | .
CCN(CC(=O)Nc1c(F)cccc1F)C(=O)c1cccc(-n2cccc2)c1 | 4 | 7 | 74* | 19 | 1
Fc1ccc(CNCc2cccc(Br)c2)cc1 | 31* | -1 | 6 | 21 | 3
